According to PubChem BioAssay (NCATS):
Where “and” joins values, the source holds several entries; their conditions need not be identical. Equal entries are not always repeated. Calls of active or inactive are those of the source. Unless noted, the call rests on the fitted dose curve; in most records, active means well fitted curve in the direction sought with a large enough effect; inconclusive means small, poorly fitted or top-dose-only effect, or another doubt; inactive means no such curve, though single readings can be large; an effect the other way counts as inactive or inconclusive.

Tests used:
[1] = target: Ferritin light chain (Equus caballus) (UniProt P02791); experiment: qHTS Validation Assay for Identification of Novel General Anesthetics (AID 2323); further: on the % scale 0 is the no-effect control and ±100 the full control effect
Chain of Ferritin light chain (Equus caballus) (P02791 2-175 limits assumed): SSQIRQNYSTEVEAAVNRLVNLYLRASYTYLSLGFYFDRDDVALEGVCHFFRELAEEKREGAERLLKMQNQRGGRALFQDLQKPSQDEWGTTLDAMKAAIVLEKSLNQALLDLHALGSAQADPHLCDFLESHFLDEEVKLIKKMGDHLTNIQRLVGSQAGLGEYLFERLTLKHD
In short: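 Competitive displacement of the profluorescent anesthetic 1-AMA (50% saturated, PBS) from 10 uM apoferritin, 10 min, room temperature. Activity is normalized 380/535 nm fluorescence; concentration-response fitted with a four-parameter Hill equation.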

[2] = target: ATP-dependent DNA helicase Q1 (Homo sapiens) (UniProt P46063); experiment: qHTS Validation Assay for Inhibitors of RecQ-Like Dna Helicase 1 (RECQ1) (AID 2353);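 further: plate controls were DMSO vehicle for no effect and enzyme-free control for full effect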
Chain of ATP-dependent DNA helicase Q1 (Homo sapiens) (P46063 whole entry, looked up): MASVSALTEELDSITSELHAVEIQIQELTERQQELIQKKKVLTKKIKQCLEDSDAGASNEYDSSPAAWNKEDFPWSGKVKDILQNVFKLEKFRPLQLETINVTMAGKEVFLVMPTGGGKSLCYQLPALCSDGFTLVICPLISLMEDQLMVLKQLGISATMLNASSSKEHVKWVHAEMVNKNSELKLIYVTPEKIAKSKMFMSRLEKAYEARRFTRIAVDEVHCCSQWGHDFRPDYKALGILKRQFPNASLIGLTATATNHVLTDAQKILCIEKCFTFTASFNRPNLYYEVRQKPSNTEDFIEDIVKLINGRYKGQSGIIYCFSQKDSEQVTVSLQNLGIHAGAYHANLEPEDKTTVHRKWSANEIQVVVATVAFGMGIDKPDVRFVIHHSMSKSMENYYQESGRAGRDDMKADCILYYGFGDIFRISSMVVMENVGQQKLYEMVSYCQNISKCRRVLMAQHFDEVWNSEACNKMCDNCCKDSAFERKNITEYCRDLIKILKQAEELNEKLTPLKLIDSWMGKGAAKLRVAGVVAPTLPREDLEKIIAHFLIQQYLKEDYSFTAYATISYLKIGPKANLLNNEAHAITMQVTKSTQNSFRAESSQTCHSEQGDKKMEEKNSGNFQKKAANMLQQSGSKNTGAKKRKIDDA
In short: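 50 nM RECQ1T1 preincubated 15 min with compound in Tris pH 8.0 buffer with MgCl2, DTT, Tween-20 and 2.5 ug/ml poly(dI-dC); started with 200 nM TAMRA/BHQ-2 forked duplex and 2 mM ATP. Unwinding read as fluorescence (525/598 nm), two reads 2 h apart.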

[3] = Validation screen for inhibitors of Lassa infection (AID 463096; calls by dose curve; further: on the % scale 0 is the no-effect control and ±100 the full control effect)
[4] = Quantitative high throughput screen for delayed death inhibitors of the malarial parasite plastid, 48 hour incubation (AID 488752); further: nearly all actives have a fitted effect of over 65% in size; further: potency means the concentration at half of the fitted maximal effect
In short: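 Erythrocytes infected with P. falciparum carrying an integrated firefly luciferase reporter (2% hematocrit, 0.1% parasitemia final) were exposed to compounds in RPMI 1640/0.5% Albumax for 48 h at 37 C, 5% CO2. Growth inhibition was scored as reduced luminescence.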

[5] = target: M-phase phosphoprotein 8 (Homo sapiens) (UniProt Q99549); experiment: qHTS Validation Assay for Inhibitors for MPP8 Chromodomain Interactions with Methylated Histone Tails (AID 488949); further: nearly all actives have a fitted effect of over 55% in size; further: potency means the concentration at half of the fitted maximal effect
In short: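 AlphaScreen proximity signal from streptavidin donor and Ni-chelate acceptor beads (10 ug/mL each) reported binding of MPP8 to trimethyl-K9 H3(1-18) peptide, both at 50 nM. The complex formed 30 min before a 30 min compound exposure at room temperature, in PBS pH 7.4.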

[6] = target: Transient receptor potential cation channel subfamily V member 1 (Homo sapiens) (UniProt Q8NER1); experiment: HTS Assay for Compounds that Act as Enhancers of the Vanilloid Receptor 1 (AID 488979); further: 0% is about no effect
Chain of Transient receptor potential cation channel subfamily V member 1 (Homo sapiens) (Q8NER1 whole entry, looked up): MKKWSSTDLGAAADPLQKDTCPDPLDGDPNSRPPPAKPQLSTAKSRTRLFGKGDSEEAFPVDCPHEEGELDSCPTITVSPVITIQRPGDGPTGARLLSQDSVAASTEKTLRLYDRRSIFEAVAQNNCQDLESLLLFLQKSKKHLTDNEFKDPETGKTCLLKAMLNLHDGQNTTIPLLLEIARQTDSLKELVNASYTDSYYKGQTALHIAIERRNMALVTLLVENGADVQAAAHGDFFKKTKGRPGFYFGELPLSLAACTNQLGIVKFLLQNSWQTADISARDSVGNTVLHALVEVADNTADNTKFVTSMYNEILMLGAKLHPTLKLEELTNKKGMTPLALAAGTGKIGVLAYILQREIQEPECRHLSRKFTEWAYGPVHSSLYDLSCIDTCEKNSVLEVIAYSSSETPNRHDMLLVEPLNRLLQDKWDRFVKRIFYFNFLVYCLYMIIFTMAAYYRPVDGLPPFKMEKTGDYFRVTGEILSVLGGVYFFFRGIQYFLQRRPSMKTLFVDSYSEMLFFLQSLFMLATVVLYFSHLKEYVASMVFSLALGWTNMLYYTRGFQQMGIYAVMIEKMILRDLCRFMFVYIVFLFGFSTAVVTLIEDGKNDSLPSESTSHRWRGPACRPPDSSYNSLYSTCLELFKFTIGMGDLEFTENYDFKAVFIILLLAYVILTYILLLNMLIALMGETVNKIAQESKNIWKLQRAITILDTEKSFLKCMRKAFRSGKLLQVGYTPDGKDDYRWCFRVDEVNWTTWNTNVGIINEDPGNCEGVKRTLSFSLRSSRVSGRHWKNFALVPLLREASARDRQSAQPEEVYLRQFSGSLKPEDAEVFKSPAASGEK
In short: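 TRPV1 cells loaded with Fluo-8 calcium dye; compound added and Ca2+ signal (ex 480/em 520 nm) followed 3 min, then capsaicin at EC20 added and read 2 more min to detect enhancement.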

[7] = target: Thyrotropin receptor (Homo sapiens) (UniProt P16473); experiment: qHTS Assay for Antagonists of the Thyroid Stimulating Hormone Receptor (AID 488980); further: 0% is about no effect
Chain of Thyrotropin receptor (Homo sapiens) (P16473 whole entry, looked up): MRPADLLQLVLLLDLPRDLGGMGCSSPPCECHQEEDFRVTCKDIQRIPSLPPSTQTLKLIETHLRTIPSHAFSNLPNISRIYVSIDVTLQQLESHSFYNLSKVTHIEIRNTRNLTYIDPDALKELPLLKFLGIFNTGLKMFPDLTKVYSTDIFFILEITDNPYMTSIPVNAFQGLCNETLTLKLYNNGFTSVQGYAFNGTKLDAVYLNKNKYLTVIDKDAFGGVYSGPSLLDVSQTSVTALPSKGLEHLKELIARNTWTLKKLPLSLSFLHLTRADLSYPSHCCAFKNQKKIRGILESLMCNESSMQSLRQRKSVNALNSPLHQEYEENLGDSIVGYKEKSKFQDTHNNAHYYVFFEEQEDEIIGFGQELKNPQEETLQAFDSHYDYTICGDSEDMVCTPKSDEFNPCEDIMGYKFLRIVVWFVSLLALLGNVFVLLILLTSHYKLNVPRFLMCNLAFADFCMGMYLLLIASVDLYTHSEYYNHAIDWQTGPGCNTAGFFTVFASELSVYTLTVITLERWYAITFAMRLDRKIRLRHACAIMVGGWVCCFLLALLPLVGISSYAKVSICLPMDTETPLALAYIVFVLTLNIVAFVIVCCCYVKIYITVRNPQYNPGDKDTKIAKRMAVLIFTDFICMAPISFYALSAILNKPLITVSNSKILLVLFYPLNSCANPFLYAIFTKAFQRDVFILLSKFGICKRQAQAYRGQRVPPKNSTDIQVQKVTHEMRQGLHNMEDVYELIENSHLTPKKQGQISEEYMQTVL
In short: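 Inhibition of cAMP raised by EC80 TSH (4 nM final) was read by HTRF, with lysate cAMP competing against cAMP-d2 for cryptate antibody after 30 min at room temperature. The cells were transfected HEK293 held in phosphodiesterase inhibitor RO 20-1724 at 70 uM.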

[8] = target: Thyrotropin-releasing hormone receptor (Homo sapiens) (UniProt P34981); experiment: qHTS for Small Molecule Agonists and Allosteric Enhancers of Human TRH Receptor: Validation Screen for Agonists (AID 493127;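 active means calcium activation more than 3 SD above the typical response in the agonist read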;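 further: intracellular calcium rise by fluo-8 fluorescence before TRH EC20 addition; 0% is about no effect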); settings: TRH receptor agonist cell assay; at 2 µM; stronger effect = higher value
Chain of Thyrotropin-releasing hormone receptor (Homo sapiens) (P34981 whole entry, looked up): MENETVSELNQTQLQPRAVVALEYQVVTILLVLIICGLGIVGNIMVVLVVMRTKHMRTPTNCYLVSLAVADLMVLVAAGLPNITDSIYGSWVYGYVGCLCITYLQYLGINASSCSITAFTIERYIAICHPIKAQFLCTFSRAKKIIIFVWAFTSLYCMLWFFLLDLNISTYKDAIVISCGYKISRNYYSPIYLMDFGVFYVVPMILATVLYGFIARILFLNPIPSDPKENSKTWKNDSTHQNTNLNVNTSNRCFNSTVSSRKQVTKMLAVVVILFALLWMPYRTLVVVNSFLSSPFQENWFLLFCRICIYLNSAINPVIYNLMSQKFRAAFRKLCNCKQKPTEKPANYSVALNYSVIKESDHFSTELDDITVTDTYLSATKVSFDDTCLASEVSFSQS
In short: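 TRHR-expressing cells were plated overnight in serum-containing medium, then loaded with fluo-8 calcium dye at room temperature for 30 min–1.5 h. After a 10 s baseline, compound was pin-transferred and calcium fluorescence (ex 480/em 530) read kinetically for agonist response.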

[9] = target: Galactokinase (Homo sapiens) (UniProt P51570); experiment: qHTS Validation Assay for Inhibitors of Human Galactokinase (GALK) (AID 493189); further: 0% is about no effect
In short: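 Inhibition was measured as remaining ATP, detected by luciferase luminescence after a 1 h room-temperature reaction. Final conditions: 5 nM GALK, 100 uM galactose, 35 uM ATP, pH 8.0 HEPES buffer.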

[10] = target: Voltage-gated inwardly rectifying potassium channel KCNH2 (Homo sapiens) (UniProt Q12809); experiment: qHTS Assay for Small Molecule Inhibitors of the Human hERG Channel Activity (AID 588834);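 further: lower thallium flux fluorescence means stronger hERG block; nearly all actives have a fitted effect of over 50% in size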; further: potency means the concentration at half of the fitted maximal effect
In short: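 Kinetic FDSS fluorescence; U2OS + hERG BacMam (~100 virus particles/cell); FluxOR Tl+ flux; ~10 min cpd; AC50 (Hill).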

[11] = target: Estrogen receptor (Homo sapiens) (UniProt P03372); experiment: qHTS assay for small molecule antagonists of estrogen receptor alpha signaling (AID 588513; active means well fitted curve in the direction sought with a large enough effect in the signal ratio, with a control signal flat, not every such curve was filed as active; inconclusive means small, poorly fitted or top-dose-only effect, or effect the other way, or a change in a side signal; inactive means no such curve, though single readings can be large or run the other way; the % refers to the signal ratio; further: potency means the concentration at half of the fitted maximal effect)
Chain of Estrogen receptor (Homo sapiens) (P03372 whole entry, looked up): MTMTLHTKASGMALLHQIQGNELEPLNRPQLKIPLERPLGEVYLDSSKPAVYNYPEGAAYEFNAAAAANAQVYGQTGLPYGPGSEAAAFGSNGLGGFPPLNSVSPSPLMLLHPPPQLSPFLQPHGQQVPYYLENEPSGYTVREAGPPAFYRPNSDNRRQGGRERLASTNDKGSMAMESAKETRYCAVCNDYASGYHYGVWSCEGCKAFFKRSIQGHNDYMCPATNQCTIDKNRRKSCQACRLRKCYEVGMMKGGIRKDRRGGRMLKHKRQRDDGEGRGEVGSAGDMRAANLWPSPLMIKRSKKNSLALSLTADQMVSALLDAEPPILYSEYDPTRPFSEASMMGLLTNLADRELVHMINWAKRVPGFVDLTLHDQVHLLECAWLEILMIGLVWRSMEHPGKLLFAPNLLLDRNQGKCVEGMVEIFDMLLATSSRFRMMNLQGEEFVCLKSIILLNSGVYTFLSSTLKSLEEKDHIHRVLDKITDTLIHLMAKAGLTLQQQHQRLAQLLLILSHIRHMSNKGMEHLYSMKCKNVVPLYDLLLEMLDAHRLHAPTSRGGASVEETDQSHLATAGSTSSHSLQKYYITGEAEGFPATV
In short: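 Antagonist mode: inhibition of 0.5 nM 17-beta-estradiol-driven beta-lactamase reporter in HEK 293 ER-alpha-UAS-bla cells, 18 h at 37C, CCF4 readout after 2 h at RT. Normalised to estradiol and DMSO; titration fitted to Hill.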

[12] = target: Glucocorticoid receptor (Homo sapiens) (UniProt P04150); experiment: qHTS assay for small molecule agonists of glucocorticoid receptor signaling (AID 588532; active means well fitted curve in the direction sought with a large enough effect in the signal ratio, with a control signal flat; inconclusive means small, poorly fitted or top-dose-only effect, or a change in a side signal; inactive means no such curve, though single readings can be large or run the other way; the % refers to the signal ratio;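 further: 100% = dexamethasone at 0.1 µM and 0% = DMSO only wells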); settings: HeLa MMTV-bla, beta-lactamase ratio, agonist, 18 h; stronger effect = higher value; percent of dexamethasone control, DMSO zero
Chain of Glucocorticoid receptor (Homo sapiens) (P04150 whole entry, looked up): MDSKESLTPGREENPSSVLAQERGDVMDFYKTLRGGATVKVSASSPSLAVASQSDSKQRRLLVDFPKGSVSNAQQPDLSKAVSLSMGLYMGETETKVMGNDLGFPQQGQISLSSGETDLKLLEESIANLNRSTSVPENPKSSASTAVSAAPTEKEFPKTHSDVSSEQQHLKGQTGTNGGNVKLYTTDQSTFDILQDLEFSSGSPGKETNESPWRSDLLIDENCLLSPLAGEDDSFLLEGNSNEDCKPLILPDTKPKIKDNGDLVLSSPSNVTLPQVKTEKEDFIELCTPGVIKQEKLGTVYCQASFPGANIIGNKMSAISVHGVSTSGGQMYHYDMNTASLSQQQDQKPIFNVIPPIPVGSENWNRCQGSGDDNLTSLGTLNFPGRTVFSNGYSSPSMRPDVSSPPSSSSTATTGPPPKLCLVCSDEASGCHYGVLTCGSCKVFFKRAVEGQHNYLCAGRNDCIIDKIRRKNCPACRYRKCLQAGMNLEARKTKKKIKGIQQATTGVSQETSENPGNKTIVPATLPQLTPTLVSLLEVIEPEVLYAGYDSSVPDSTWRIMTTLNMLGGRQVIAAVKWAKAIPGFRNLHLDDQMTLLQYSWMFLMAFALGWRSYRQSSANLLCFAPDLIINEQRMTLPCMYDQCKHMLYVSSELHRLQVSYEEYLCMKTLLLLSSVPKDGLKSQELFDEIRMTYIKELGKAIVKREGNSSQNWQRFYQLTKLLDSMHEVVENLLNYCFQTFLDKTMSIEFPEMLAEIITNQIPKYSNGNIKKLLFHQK
In short: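 HeLa GRE-bla reporter cells; 18 h compound exposure at 37 C; 2 h CCF4 loading at room temperature; fluorescence at 460 and 530 nm; EC50 by Hill equation.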

[13] = target: Vitamin D3 receptor (Homo sapiens) (UniProt P11473); experiment: qHTS assay for small molecule antagonists of vitamin D receptor signaling (AID 588541; calls by dose curve;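 further: receptor activated by calcitriol during compound treatment; on the % scale 0 is the no-effect control and ±100 the full control effect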)
In short: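 VDR-UAS-bla HEK293T cells in 2% charcoal-stripped FBS were stimulated with 1-alpha,25-dihydroxyvitamin D3 (3 nM final) plus compound for 16 h at 37 C. The beta-lactamase CCF4 readout was normalized to 50 nM agonist and DMSO, and Hill fits gave IC50.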

[14] = qHTS assay for environmental chemicals that activate the Aryl hydrocarbon Receptor (AhR) signaling pathway (AID 651777); settings: 1A2-DRE human hepatoma cells, luciferase, 24 h; activation: stronger effect = higher value; further: nearly all actives have a fitted effect of over 15% in size; further: potency means the concentration at half of the fitted maximal effect; on activation: % of control where 0% means no effect
In short: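 AhR activation is scored as a rise in luciferase from a stable DRE–CYP1A2 promoter construct in human hepatoma cells. Treatment lasts 24 hr at 37 C; detection uses One-Glo after 30 min at room temperature.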

[15] = target: Peroxisome proliferator-activated receptor alpha (Homo sapiens) (UniProt Q07869); experiment: qHTS assay for small molecule agonists of the peroxisome proliferator-activated receptor alpha (PPARalpha) signaling pathway (AID 651778); settings: PathHunter PPARalpha complementation, chemiluminescence, 6 h; stronger effect = higher value; further: % of control where 0% means no effect
Chain of Peroxisome proliferator-activated receptor alpha (Homo sapiens) (Q07869 whole entry, looked up, the tested form may be a part): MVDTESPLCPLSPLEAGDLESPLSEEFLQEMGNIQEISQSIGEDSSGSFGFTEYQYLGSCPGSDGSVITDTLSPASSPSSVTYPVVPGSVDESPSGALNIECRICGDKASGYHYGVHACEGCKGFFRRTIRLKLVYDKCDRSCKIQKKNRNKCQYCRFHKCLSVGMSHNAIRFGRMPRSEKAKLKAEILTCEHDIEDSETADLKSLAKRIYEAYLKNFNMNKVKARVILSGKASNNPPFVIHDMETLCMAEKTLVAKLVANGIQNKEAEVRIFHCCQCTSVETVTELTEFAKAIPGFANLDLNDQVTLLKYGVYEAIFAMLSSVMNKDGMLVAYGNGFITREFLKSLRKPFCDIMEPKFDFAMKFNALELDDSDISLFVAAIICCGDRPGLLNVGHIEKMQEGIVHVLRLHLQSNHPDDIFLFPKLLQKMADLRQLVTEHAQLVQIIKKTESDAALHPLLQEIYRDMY
In short: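 Enzyme-fragment complementation assay in which ligand-bound PPARalpha translocates and forms an active enzyme that generates chemiluminescence. Cells were plated overnight, exposed to compound for 6 hr at 37 C, and then given detection reagent for 60 min at room temperature.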

[16] = qHTS assay for small molecule agonists of the antioxidant response element (ARE) signaling pathway measured by Nrf2-dependant transcriptional activity - cell viability counter screen (AID 720653; active means well fitted curve in the direction sought with a large enough effect in the repeat runs; inconclusive means weak or mixed curves; inactive means no such curve, though single readings can be large; an effect the other way counts as inactive or inconclusive; further: on the % scale 0 is the no-effect control and ±100 the full control effect); settings: ARE-bla HepG2 viability, CellTiter-Glo ATP luminescence, 16 h; max response: stronger effect = lower value
In short: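 ARE-bla HepG2 cells treated with compounds for 16 h at 37C; this counter screen measures viability as intracellular ATP by CellTiter-Glo luminescence after 30 min at room temperature.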

[17] = qHTS assay for cell viability of the p53RE-bla HCT-116 cell line (AID 743292); further: on the % scale 0 is the no-effect control and ±100 the full control effect; nearly all actives have a fitted effect of over 55% in size
In short: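 Quantitative high-throughput format: compounds in DMSO were pinned onto p53RE-bla HCT-116 cells (4,000/well) and incubated 16 h at 37 C. Total intracellular ATP, read by CellTiter-Glo luminescence, reflects viable cell number.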

[18] = target: ATP-dependent 6-phosphofructokinase (Trypanosoma brucei brucei) (UniProt O15648); experiment: qHTS Assay to Find Inhibitors of T. brucei phosphofructokinase: hit validation (AID 492961)
In short: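 Inhibition of parasite PFK is measured as reduced ADP formation, quantified via luciferase after ATP depletion. Assay used 0.1 mM ATP, 0.5 mM F6P, 1.25 nM enzyme, 45 min incubation.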

CP203 = experiment: qHTS profiling for inhibitors of Plasmodium falciparum proliferation (AID 504749); further: nearly all actives have a fitted effect of over 60% in size; further: potency means the concentration at half of the fitted maximal effect; settings: P. falciparum in erythrocytes, SYBR Green DNA, 72 h; series mostly up to 28.7 µM
In short: (§1)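 Readout was DNA-dye fluorescence from lysed cultures, ex 485/em 535 nm. Parasitized red cells had grown 72 h with compound; data scaled between 0.29 uM artemisinin and DMSO wells and corrected using vehicle-only plates.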

DFO2036 = experiment: as above; settings: P. falciparum in erythrocytes, SYBR Green DNA, 72 h; series mostly up to 28.7 µM
In short: as §1

CN1CCc2cc(O)cc3c2C1Cc1ccc(O)c(O)c1-3 (stereo not given)
active: Potency [4] 18.5 µM | Potency [5] 22.4 µM
inactive: outcome [1] | Potency [2] | Potency [3] | outcome [6] | outcome [7] | activation [8] 1.44% | outcome [9]

N#CC(C#N)=Cc1ccc([N+](=O)[O-])c(O)c1
inactive: outcome [1] | Potency [2] | Potency [3] | Potency [4] | Potency [5] | outcome [6] | outcome [7] | activation [8] -0.188% | outcome [9] | Potency [10]

CC(C)(c1ccc(OCC2CO2)cc1)c1ccc(OCC2CO2)cc1 (stereo not given)
active: Potency [11] 31.6 µM [inconclusive] | Potency [10] 28.2 µM
inactive: activation [12] -1.68% and 2.51% | outcome [13] | activation [14] -0.167% and 1.71% | max response [15] -4.29% and -0.125% | max response [16] -3.1% | outcome [17]

CC(C)[C@@]1(NC(=O)[C@H]2CC3c4cccc5[nH]cc(c45)C[C@H]3N(C)C2)O[C@@]2(O)C3CCCN3C(=O)[C@@H](Cc3ccccc3)N2C1=O (stereo not given in full)
active: Potency (CP203) 6.75 µM | Potency (DFO2036) 7.08 µM
inactive: Potency [18]

CCN1C[C@]2(COC)[C@H](O)C[C@H](OC)[C@]34C1C([C@H](OC)[C@H]23)[C@]1(OC(C)=O)C2[C@@H](OC(=O)c3ccccc3)C(O)(C[C@H]24)[C@@H](OC)[C@@H]1O
inactive: Potency [18] | Potency (CP203) | Potency (DFO2036)

Cc1ccc2cc3c(ccc4ccccc43)c3c2c1CC3
inactive: Potency [11] | activation [12] 4.51% | outcome [13] | max response [15] -0.967% | max response [16] -7.15% | outcome [17]
active: Potency [14] 8.91 µM
